Screening data: PubChem, The Scripps Research Institute Molecular Screening Center
NCOA3 inh: SRC3 coactivator transcriptional activity inhibitors, primary screen, cell-based, luminescence; AID 588352, 2011; inhibition, % at 3.6 µM; 360,000 tested, 0.17% active; Nuclear receptor coactivator 3 (Homo sapiens), Q9Y6Q9; HEK293 GAL4-SRC3 luciferase reporter;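 active = inhibition above a per-campaign cutoff, the mean of all compounds plus 3 SD, cut at about 60% in these data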;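 also: 0% = DMSO-treated cells and 100% = gossypol-treated cells at 36 µM; higher means less SRC3-driven luciferase light from the GAL4 reporter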
LRH-1 inv ag: LRH-1 (NR5A2) inverse agonists, primary screen, cell-based, luminescence, HEK293T, StAR-luciferase reporter; LRH-1 transfected, 24 h; inhibition, % at 3.6 µM; 360,000 tested, 0.13% active; AID 602396, 2012;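 active = inhibition above the mean inhibition of all tested compounds plus 3 SD, cut at about 73% in these data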;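 also: 0% = DMSO wells and 100% = reporter-only cells lacking LRH-1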
COUP-TFII inh: NR2F2 transcriptional activity inhibitors, primary screen, cell-based, luciferase reporter, HEK293T, luminescence. HEK293T NGFI-A luciferase reporter. AID 686940, 2013. 370,000 tested, 0.7% active. inhibition, % at 8.6 µM. COUP transcription factor 2 (Homo sapiens), P24468;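 active = inhibition above a per-plate cutoff, mean inhibition of test wells between control levels plus 3 SD, cut at about 38% in these data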;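 also: cells cotransfected with COUP-TFII expression vector driving the NGFI-A reporter; 0% = median of COUP-TF2 test wells and 100% = reporter-only cells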
Target sequence (P24468 whole entry, looked up): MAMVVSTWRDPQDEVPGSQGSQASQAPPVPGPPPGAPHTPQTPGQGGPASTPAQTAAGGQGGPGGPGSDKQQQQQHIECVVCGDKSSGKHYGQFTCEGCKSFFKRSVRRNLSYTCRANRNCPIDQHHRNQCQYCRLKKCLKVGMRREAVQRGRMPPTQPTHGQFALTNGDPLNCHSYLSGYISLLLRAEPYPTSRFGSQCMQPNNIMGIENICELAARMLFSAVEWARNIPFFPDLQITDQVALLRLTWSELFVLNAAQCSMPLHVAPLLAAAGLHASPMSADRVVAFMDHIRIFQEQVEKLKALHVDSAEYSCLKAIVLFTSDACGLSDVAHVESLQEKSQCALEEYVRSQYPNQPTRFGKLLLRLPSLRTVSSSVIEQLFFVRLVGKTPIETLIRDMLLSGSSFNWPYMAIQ
GalR3 antagonist: GalR3 antagonists in HEK293 cells, primary screen, cell-based, fluorescence readout; inhibition, % at 3 µM; Galanin receptor type 3 (Homo sapiens), O60755; AID 651719, 2012; 360,000 tested, 0.44% active; HEK293 GalR3-CNG cAMP membrane potential fluorescence; galR3 body fused to GalR1 C-terminus;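 active = inhibition above the screen-wide average plus 3 SD, cut at about 13% in these data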;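 also: forskolin and galanin both at EC90 stimulate the cells; cAMP rise reported by CNG channel membrane potential dye signal; 0% = forskolin plus galanin with DMSO and 100% = forskolin alone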
Target sequence (O60755 1-299 limits assumed): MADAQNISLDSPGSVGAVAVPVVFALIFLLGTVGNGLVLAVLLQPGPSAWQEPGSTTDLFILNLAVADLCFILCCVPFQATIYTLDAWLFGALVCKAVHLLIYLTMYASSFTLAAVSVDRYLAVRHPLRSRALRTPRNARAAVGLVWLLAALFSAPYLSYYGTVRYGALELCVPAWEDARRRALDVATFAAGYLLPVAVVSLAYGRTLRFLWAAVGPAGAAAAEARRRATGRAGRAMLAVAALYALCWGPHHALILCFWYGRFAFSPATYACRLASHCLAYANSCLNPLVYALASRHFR
SRC2 inh: inhibition of GAL4-SRC2 driven luciferase reporter, primary screen, SRC2 inhibitor project, cell-based, luminescence | inhibition, % at 9 µM | Nuclear receptor coactivator 2 (Homo sapiens), Q15596 | HEK293 GAL4-SRC2 luciferase reporter | 370,000 tested, 0.17% active;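 active = inhibition above the mean inhibition of all tested compounds plus 3 SD, set per campaign, cut at about 52% in these data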;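 also: 0% = DMSO treated cells and 100% = cells given Gossypol at 36 µM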
SRC1 inh: SRC1 coactivator transcriptional activity inhibitors, primary screen, cell-based, luminescence | Nuclear receptor coactivator 1 (Homo sapiens), Q15788 | HEK293 GAL4-SRC1 luciferase reporter | inhibition, % at 3.6 µM | 360,000 tested, 0.12% active;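 active = inhibition above the campaign mean plus 3 SD, with each screening campaign given its own cutoff, cut at about 60% in these data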;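 also: 0% = DMSO treated cells and 100% = gossypol at 36 µM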
Gal4-VP16 ctr: Gal4-VP16 luciferase reporter inhibitors, counter-screen for COUP-TFII antagonist project, cell-based, luminescence, HEK293; shares compounds with COUP-TFII inh; inhibition, % at 8.5 µM; 2,500 tested, 25% active; in the data active = inhibition above about 13%
COUP-TFII conf: NR2F2 transcriptional activity inhibitors, confirmation, cell-based, luciferase reporter, HEK293, triplicate; inhibition, % at 8.5 µM; HEK293 NGFI-A luciferase reporter, luminescence; shares compounds with COUP-TFII inh; AID 687008, 2013; 2,500 tested, 45% active;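 active = mean inhibition over three repeats above a set limit taken from the earlier primary screen, cut at about 38% in these data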;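 also: 100% = cells given the luciferase reporter alone without the COUP-TF2 vector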
The depositor's hits bear a star; · = no result shown. In the library only some 1.1% were active in any assay of this set; here they are far more common.

SMILES	NCOA3 inh	LRH-1 inv ag	COUP-TFII inh	GalR3 antagonist	SRC2 inh	SRC1 inh	Gal4-VP16 ctr	COUP-TFII conf
N=c1ccn(Cc2ccc(Cl)c(Cl)c2)cc1	2.9	8.8	49.4*	1.1	15.8	5.5	-6.3	12.0
O=C(CCc1nnc(-c2ccc(-c3ccccc3)cc2)o1)NCCc1ccccn1	-8.6	-21.5	43.3*	-2.3	59.5*	-29.4	-14.7	23.1
CC(=NNc1ccc2ccccc2n1)c1ccccc1O	-6.2	-75.0	-27.7	-3.3	-59.6	-30.3	·	·
Cc1cc(C)cc(-c2c(C(=O)c3ccccc3)[nH]c(N)c2C(=O)NCCc2c[nH]c3ccccc23)c1	·	·	-10.6	·	·	·	·	·
O=C(NC1CCCC1)C1CCC(CNS(=O)(=O)c2cccs2)CC1 (stereo unspecified)	6.2	1.6	-5.1	1.1	-39.1	-0.8	·	·
O=C(c1ccc(CSc2nc3ccncc3[nH]2)cc1)N1CCN(c2cccc(Cl)c2)CC1	3.2	10.1	78.2*	·	7.4	17.5	11.7	50.8*
CCOC(=O)c1ccc(NC(=O)c2nc(S(=O)(=O)Cc3ccccc3)ncc2Cl)cc1	-74.2	-33.1	6.0	-7.2	-26.0	-44.2	·	·
COC(=O)c1ccc(-c2nc3cc(N)ccc3o2)cc1	-13.1	29.1	41.3*	-1.9	42.0	-40.2	21.7*	-10.6
O=C(COC(=O)c1ccc2c(c1)OCO2)NCc1ccc2c(c1)OCO2	18.7	-0.2	-23.9	-5.8	-18.9	0.5	·	·
COc1ccc(OCC(=O)N2CCN(c3nnc(-c4ccc(C)cc4)c4ccccc34)CC2)cc1	27.1	16.9	37.8*	-6.7	9.4	7.3	-7.2	16.1
Cc1ccc(NC(=O)c2cccc(N3C(=O)C4C5CCC(C5)C4C3=O)c2)c(C)c1 (stereo unspecified)	16.0	-12.6	7.5	5.2	3.6	4.9	·	·
COc1ccccc1N(C)S(=O)(=O)c1ccc(C(=O)Nc2ccc(N3CCOCC3)cc2)cc1	9.8	-4.8	12.9	-1.1	7.2	3.7	·	·
C[C@H](CO)N1C[C@H](C)[C@@H](CN(C)C(=O)Nc2cccc(F)c2)OCc2cn(nn2)CCCC1=O	·	·	-16.4	0.5	-5.0	·	·	·
CCOc1cc(C2C3=C(CCCC3=O)Nc3ccc4ncccc4c32)ccc1O (stereo unspecified)	5.4	-6.7	-5.2	6.5	-0.2	-28.5	·	·
Cc1ccc(Cl)cc1N1CCN(C(=O)CCS(=O)(=O)c2ccc3c(c2)NC(=O)CO3)CC1	14.3	3.8	53.9*	-4.5	42.2	10.3	-3.0	24.4
Cc1cc2nc(C3CCCN(C(=S)Nc4ccccc4C)C3)[nH]c2cc1C (stereo unspecified)	6.7	14.7	45.1*	-6.5	21.2	13.9	-33.9	-7.3
Cc1c(C(=O)OCC2CCCO2)[nH]c2c1C(=O)CC(c1ccc(N(C)C)cc1)C2 (stereo unspecified)	2.5	17.2	37.5*	4.6	15.7	3.4	-15.1	4.9
COc1ccc(-c2sc3ccc(N4CCOCC4)cc3c2C#CCO)cc1	11.9	33.8	74.0*	7.6	20.7	6.9	-10.6	52.9*
C/C=C/c1ccccc1OCCCN1CCC(C(O)(c2ccccc2)c2ccccc2)CC1	·	·	6.6	·	-0.7	·	·	·
Cc1ccc(S(=O)(=O)NCc2ccccc2)s1	-9.2	-4.2	10.2	-5.3	-18.6	-37.1	·	·
CC(C)(C)[C@@H]1/C(=C/C2CC2)N2C(=O)C[C@@H](c3ccccc3)N=C2N1Cc1ccc2c(c1)OCO2	·	·	12.9	·	·	·	·	·
COC(=O)c1c(C)n(-c2ccc(OC)cc2)c2ccc(O)cc12	38.7	-1.0	39.0*	-6.6	47.3	20.5	-6.7	7.6
COC(=O)[C@]1(CNC(=O)Nc2ccc(C)c(Cl)c2)CC(=O)N(C)[C@@H]1c1ccccc1	·	·	1.6	·	15.8	·	·	·
COc1ccc(CN2C[C@H](COCc3ccccc3)Oc3cccc(N4CCCC4)c3S2(=O)=O)cc1	·	·	11.4	-1.2	37.7	·	·	·
Cc1noc(C)c1COC(=O)c1ccc(F)c(S(=O)(=O)N2CCCCC2)c1	3.1	-3.7	15.2	0.1	-26.9	7.2	·	·
SMILES	NCOA3 inh	LRH-1 inv ag	COUP-TFII inh	GalR3 antagonist	SRC2 inh	SRC1 inh	Gal4-VP16 ctr	COUP-TFII conf
O=C1CC(c2ccc3c(c2)OCCO3)Oc2ccccc21 (stereo unspecified)	-87.9	-76.6	-13.9	-4.2	-81.1	-44.2	·	·
CCc1nc2ccccc2c(C(=O)OCC(=O)Nc2cccc(S(=O)(=O)N3CCOCC3)c2)c1C	38.9	9.7	64.8*	-2.8	4.3	7.0	10.9	30.2
COC(=O)C1=C(C)N(Cc2ccccc2C(F)(F)F)C(=NCc2ccc(C(F)(F)F)cc2)NC1c1ccccc1 (stereo unspecified)	·	·	15.9	-9.3	7.7	·	·	·
Cn1c(SCC(=O)Nc2ccc(S(=O)(=O)Nc3nccs3)cc2)nc2sc3c(c2c1=O)CCCC3	·	·	-2.2	·	3.5	·	·	·
COC(=O)[C@]12C[C@H](CC(=O)NCc3cccc4ccccc34)C(=O)N(CCc3ccc(OC)c(OC)c3)C1=C[C@H](COCc1ccccc1)O[C@@H]2C	·	·	0.5	·	-10.5	·	·	·
COc1ccc(/C=C2/CSC/C(=C/c3ccc(OC)c(OC)c3)C2=O)cc1OC	-5.1	64.0	73.1*	3.5	-10.3	-23.0	57.3*	96.8*
CCCCOc1ccc(Br)cc1CSC(=N)N	-1.4	41.4	75.9*	23.1*	40.7	-4.6	3.8	44.1*
CCCC(=O)N1CCCC(c2cc(C(=O)Nc3ccccc3)no2)C1 (stereo unspecified)	30.3	28.7	43.9*	-4.7	22.1	28.1	-66.9	33.6
O=C(NC(Cc1c[nH]c2ccccc12)C(=O)N/N=C/c1ccc(Cl)cc1)c1cccs1 (stereo unspecified)	3.3	4.0	1.1	-6.8	-3.3	-55.2	·	·
COc1ccc(CNc2ncnc3c2[nH]c2ccccc23)cc1	15.2	7.9	45.1*	-8.1	2.3	5.4	-0.4	35.1
CC(=NNc1ccc2ccccc2n1)c1ccccn1	·	·	58.8*	-8.9	38.2	·	33.6*	73.7*
COC(=O)[C@]12C[C@H](CC(=O)NCCC(C)C)C(=O)N(Cc3ccccc3)C1=C[C@H](COCc1ccccc1)O[C@@H]2C	·	·	16.7	·	-2.5	·	·	·
COc1cc(CNc2ccc(CNc3ncn[nH]3)cc2)ccc1OCC(=O)NC(C)(C)C	7.2	50.8	41.7*	-1.7	29.9	-4.9	1.6	17.5
CN(CC(=O)Nc1ccc(F)cc1)C(=O)c1cccc(S(=O)(=O)N2CCN(c3ccccc3)CC2)c1	8.2	27.8	15.6	-7.1	11.7	-1.1	·	·
C=CS(=O)(=O)N(Cc1ccc(F)cc1)C(=C)C(=O)OC	·	·	67.8*	·	33.5	·	16.7*	17.1
